Source: PubChem BioAssay
Active and inactive are the calls of the source.

Experiments:
[1] = binders of probe aFSTL3 on microarray, primary screen, stem cell growth factor project, biochemical, small-molecule microarray, fluorescence 635/667 (AID 1064); conditions: higher = more signal;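 note: measures binding of the biotinylated anti-FSTL3 antibody to printed compounds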
[2] = binders from COS7 lysate, DM2A8 probe, primary screen, torsin A project, cell lysate, small-molecule microarray, fluorescence 635/667 (AID 1065); conditions: higher = more signal, COS7 lysate expressing mutant human TOR1A
[3] = binders of probe aFGF2 on microarray, primary screen, stem cell growth factor project, biochemical, small-molecule microarray, fluorescence 635/667 (AID 1067); conditions: higher = more signal;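 note: measures binding of biotinylated aFGF2 protein to printed compounds on slides; z-score merges feature fluorescence and signal-to-noise across triplicate slides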
[4] = binders of probe aFGF10 on microarray, primary screen, stem cell growth factor project, biochemical, small-molecule microarray, fluorescence 635/667 (AID 1071); conditions: higher = more signal;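 note: score merges 667 nm spot intensity and signal to noise from triplicate slides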
[5] = molecular target: Neurogenic locus notch homolog protein 2 (Homo sapiens) (UniProt Q04721); assay: Notch2 binders on small-molecule microarrays, primary screen, biochemical, small-molecule microarray, 635 nm fluorescence, stem cell growth factors (AID 1073); conditions: Notch2 binding, higher = more signal
[6] = molecular target: Pro-neuregulin-1, membrane-bound isoform (Homo sapiens) (UniProt Q02297); assay: NRG1 binders on small-molecule microarrays, primary screen, psychiatric disease protein project, biochemical, small-molecule microarray, fluorescence 635/667 (AID 1075); conditions: NRG1 binding, 635 nm fluorescence, higher = more signal;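 note: score combines 667 nm spot fluorescence with signal to noise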
[7] = test system: Neuregulin-1 EGF-like domain; assay: binders of neuregulin-1 EGF-like domain, primary screen, biochemical, small-molecule microarray, 635 nm fluorescence (AID 1081); conditions: small-molecule microarray binding, higher = more signal;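 note: binding of the protein to compounds printed on small-molecule microarray slides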
[8] = FRG1 promoter luciferase signal modulators, primary screen, FRG1 inhibition for FSHD, cell-based, C2C12 myotubes, firefly/Renilla luciferase, luminescence (AID 1084); conditions: higher = more signal, called active from +8 up or from −8 down
[9] = binders of probe aFST on microarray, primary screen, stem cell growth factor project, biochemical, small-molecule microarray, fluorescence 635/667 (AID 1086); conditions: higher = more signal;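 note: score merges 667 nm fluorescence with signal-to-noise of each printed compound spot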
[10] = binders of probe aHhip on microarray, primary screen, stem cell growth factor project, biochemical, small-molecule microarray, fluorescence 635/667 (AID 1087); conditions: higher = more signal;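 note: score merges spot fluorescence at 667nm with spot signal to noise ratio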
[11] = test system: PRMT1 (protein arginine N-methyltransferase 1); assay: PRMT1 binders on small-molecule microarrays, primary screen, biochemical, small-molecule microarray, 635 nm fluorescence (AID 1088); conditions: small-molecule microarray binding, higher = more signal;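 note: binding of Prmt1 protein to compounds spotted on small-molecule microarray slides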
[12] = yeast growth modulation, basal conditions, primary screen, YJM789 clinical isolate, OD600, 24 h (AID 1089);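 note: growth of clinical yeast isolate S. cerevisiae YJM 789 seeded 1000 cells per well; test concentration not given here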; conditions: S. cerevisiae YJM789 growth, higher = more signal, called active from +8 up or from −8 down
[13] = fission yeast growth modulation, primary screen, strain 972, OD600, 24 h, no modulator (AID 1090);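 note: basal condition with compound alone and no growth modifier present; test concentration not given here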; conditions: S. pombe 972 growth, higher = more signal, called active from +8 up or from −8 down
[14] = S. cerevisiae growth modulation with rapamycin, primary screen, strain BY4716, OD600, 96 h (AID 1091); conditions: higher = more signal, called active from +8 up or from −8 down; note: test concentration not given here
[15] = molecular target: Torsin-1A-interacting protein 2 (Homo sapiens) (UniProt Q8NFQ8); assay: LULL1 binders on small-molecule microarray, primary screen, cell lysate, human LULL1 lysate, 635/667 nm fluorescence (AID 1092); conditions: hLULL1 lysate binding, 635 nm fluorescence, higher = more signal;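 note: probe is lysate of COS7 cells overexpressing human LULL1; score merges per-feature 667 nm fluorescence with signal-to-noise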
[16] = E. coli growth modulation, two-sided OD650, primary screen, E. coli filamentation project, strain DRC41, 24 h (AID 1093); conditions: OD650, 24 h, higher = more signal, called active from +8 up or from −8 down;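 note: MC1000 strain lacking acrAB efflux and sulA so SOS filamentation is blocked; test concentration not given here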
[17] = small-molecule microarray binders of probe aLefty2, primary screen, biochemical, biotinylated probe, 635/667 nm fluorescence (AID 1094); conditions: higher = more signal;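 note: score merges spot fluorescence near 667 nm with spot signal-to-noise ratio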
[18] = test system: Noggin (protein binding on small-molecule microarray); assay: Noggin binders on small-molecule microarray, primary screen, biochemical, 635/667 nm fluorescence (AID 1095); conditions: 635 nm fluorescence, higher = more signal;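 note: score merges 667 nm feature fluorescence with signal to noise over triplicate slides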
[19] = molecular target: Neurogenic locus notch homolog protein 3 (Homo sapiens) (UniProt Q9UM47); assay: NOTCH3 binders on small-molecule microarray, primary screen, biochemical, 635/667 nm fluorescence (AID 1096); conditions: NOTCH3 binding, 635 nm fluorescence, higher = more signal
[20] = small-molecule microarray binders of probe aEGFR, primary screen, biochemical, biotinylated probe, 635/667 nm fluorescence (AID 1097); conditions: higher = more signal;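 note: probe is a biotinylated anti-EGFR antibody binding compounds printed on slides; score combines fluorescence near 667 nm and signal to noise of each spot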

Chain of Pro-neuregulin-1, membrane-bound isoform (Homo sapiens) (Q02297 whole entry, looked up, the tested form may be a part, canonical isoform): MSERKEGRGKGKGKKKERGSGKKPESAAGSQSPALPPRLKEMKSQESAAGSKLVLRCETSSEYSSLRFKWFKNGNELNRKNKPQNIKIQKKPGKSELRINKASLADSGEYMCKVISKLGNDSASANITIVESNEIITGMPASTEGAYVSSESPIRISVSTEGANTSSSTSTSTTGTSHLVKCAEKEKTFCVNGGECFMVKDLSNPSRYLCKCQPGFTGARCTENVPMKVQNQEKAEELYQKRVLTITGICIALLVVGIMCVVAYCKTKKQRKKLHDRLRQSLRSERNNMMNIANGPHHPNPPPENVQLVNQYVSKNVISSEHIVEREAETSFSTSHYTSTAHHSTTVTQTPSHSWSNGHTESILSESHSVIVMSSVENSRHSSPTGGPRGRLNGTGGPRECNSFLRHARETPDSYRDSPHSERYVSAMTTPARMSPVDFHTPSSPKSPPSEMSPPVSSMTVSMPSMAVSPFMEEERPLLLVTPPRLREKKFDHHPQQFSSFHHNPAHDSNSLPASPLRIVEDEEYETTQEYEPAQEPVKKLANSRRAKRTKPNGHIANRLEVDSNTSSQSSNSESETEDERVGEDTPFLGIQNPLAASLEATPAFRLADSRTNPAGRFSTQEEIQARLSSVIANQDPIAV
Chain of Torsin-1A-interacting protein 2 (Homo sapiens) (Q8NFQ8 whole entry, looked up): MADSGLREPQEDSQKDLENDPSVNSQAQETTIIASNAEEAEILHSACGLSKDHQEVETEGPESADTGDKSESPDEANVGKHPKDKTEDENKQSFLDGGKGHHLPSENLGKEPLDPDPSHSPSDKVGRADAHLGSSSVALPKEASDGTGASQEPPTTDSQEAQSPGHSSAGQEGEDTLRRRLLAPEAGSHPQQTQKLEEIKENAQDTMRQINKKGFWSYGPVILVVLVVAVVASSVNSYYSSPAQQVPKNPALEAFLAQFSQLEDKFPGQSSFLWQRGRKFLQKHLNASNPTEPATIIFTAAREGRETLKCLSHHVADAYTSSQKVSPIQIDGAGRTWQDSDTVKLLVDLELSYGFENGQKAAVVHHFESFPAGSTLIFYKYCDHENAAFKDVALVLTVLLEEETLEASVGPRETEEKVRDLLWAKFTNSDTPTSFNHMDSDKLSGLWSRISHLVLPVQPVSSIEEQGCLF
Chain of Neurogenic locus notch homolog protein 2 (Homo sapiens) (Q04721 whole entry, looked up, canonical isoform): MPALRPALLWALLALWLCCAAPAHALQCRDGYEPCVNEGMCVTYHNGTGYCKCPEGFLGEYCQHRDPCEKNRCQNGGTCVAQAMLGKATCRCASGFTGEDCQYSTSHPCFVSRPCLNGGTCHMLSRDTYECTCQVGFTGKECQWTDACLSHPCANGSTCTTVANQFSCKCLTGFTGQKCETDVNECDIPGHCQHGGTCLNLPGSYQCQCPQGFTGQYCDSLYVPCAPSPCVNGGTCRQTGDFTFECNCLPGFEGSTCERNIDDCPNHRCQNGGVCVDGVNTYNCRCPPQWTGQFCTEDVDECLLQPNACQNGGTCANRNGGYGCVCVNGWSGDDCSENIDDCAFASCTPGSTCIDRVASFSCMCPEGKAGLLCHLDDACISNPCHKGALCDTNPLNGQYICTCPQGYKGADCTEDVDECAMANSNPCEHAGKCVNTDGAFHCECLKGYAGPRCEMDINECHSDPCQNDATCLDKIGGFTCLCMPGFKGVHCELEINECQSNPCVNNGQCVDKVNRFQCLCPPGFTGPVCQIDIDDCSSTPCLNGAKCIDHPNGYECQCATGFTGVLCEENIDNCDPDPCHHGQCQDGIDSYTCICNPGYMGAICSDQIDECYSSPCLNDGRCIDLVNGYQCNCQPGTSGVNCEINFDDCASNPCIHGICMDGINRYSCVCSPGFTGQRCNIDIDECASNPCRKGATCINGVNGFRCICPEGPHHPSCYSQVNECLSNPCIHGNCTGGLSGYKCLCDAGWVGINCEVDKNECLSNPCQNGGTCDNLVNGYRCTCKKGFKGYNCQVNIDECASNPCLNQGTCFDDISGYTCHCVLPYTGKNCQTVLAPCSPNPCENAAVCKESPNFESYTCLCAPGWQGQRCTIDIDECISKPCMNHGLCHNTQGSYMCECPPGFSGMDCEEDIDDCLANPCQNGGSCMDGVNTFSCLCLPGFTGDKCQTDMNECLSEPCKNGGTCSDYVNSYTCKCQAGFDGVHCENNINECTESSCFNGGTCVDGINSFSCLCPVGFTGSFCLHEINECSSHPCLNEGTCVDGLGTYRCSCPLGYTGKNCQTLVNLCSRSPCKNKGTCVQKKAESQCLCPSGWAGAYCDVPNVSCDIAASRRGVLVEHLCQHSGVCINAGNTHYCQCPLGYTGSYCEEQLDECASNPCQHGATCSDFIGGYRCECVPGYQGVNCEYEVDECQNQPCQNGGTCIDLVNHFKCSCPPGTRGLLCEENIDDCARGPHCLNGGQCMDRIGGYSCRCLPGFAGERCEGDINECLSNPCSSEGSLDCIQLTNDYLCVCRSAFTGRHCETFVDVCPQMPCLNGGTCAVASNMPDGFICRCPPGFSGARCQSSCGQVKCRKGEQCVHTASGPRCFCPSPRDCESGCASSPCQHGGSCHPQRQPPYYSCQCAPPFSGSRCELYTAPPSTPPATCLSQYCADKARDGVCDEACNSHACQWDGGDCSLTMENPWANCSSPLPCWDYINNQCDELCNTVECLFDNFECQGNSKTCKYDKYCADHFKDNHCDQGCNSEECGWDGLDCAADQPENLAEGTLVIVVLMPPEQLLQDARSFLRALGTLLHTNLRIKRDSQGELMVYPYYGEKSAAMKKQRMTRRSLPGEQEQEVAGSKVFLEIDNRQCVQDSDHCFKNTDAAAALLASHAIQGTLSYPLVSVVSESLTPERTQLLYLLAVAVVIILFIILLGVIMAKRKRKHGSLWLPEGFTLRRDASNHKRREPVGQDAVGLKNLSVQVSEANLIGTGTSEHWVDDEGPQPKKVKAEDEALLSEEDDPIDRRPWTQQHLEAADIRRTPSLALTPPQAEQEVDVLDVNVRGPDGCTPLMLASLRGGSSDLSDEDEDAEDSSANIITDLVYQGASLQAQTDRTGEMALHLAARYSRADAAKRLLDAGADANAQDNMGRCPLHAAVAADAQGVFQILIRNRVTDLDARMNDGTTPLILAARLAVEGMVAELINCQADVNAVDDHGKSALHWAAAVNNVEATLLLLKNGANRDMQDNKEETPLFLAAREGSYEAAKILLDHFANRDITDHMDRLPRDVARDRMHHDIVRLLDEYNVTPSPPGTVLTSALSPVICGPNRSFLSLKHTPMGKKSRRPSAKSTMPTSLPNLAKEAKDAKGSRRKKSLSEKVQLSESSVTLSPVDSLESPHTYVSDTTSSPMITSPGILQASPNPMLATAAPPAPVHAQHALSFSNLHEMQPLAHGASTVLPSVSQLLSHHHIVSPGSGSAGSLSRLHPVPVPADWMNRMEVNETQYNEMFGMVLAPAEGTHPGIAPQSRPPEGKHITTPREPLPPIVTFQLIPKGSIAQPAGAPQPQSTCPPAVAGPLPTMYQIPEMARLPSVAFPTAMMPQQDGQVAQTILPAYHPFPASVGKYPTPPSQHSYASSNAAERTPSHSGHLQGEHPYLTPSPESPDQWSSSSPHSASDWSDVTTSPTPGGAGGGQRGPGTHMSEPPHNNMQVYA

| SMILES | composite z-score [1] | composite z-score [2] | composite z-score [3] | composite z-score [4] | composite z-score [5] | composite z-score [6] | composite z-score [7] | z-score [8] | composite z-score [9] | composite z-score [10] | composite z-score [11] | z-score [12] | z-score [13] | z-score [14] | composite z-score [15] | z-score [16] | composite z-score [17] | composite z-score [18] | composite z-score [19] | composite z-score [20] |
| --- | --- | --- | --- | --- | --- | --- | --- | --- | --- | --- | --- | --- | --- | --- | --- | --- | --- | --- | --- | --- |
| O=C1C2C=CC(C(O)C(c3ccccc3)c3ccccc3)N(Nc3ccccc3F)C2C(=O)N1c1ccccc1 (stereo not given) | -0.117 | 0.975 | 0.11 | 1.03 | 1.63 | 1.76 | 1.32 | -0.243 (inactive) | 1.5 | -0.121 | 1.52 | 0.504 (inactive) | 0.973 (inactive) | 1.75 (inactive) | 3.58 | -1.06 (inactive) | 0.0943 | 0.295 | 1.02 | 0.162 |
| O=C1O[C@H](c2ccccc2)[C@H](c2ccccc2)N2[C@H]1[C@@H](C(=O)Nc1nc3ccccc3s1)[C@]1(C(=O)Nc3ccccc31)[C@H]2c1ccccc1OCCO | -0.249 | -0.0611 | 0.0084 | 0.12 | 1.15 | 1.42 | 1.02 | 1.62 (inactive) | -0.0275 | -0.0994 | 1.5 | 1.91 (inactive) | 2.2 (inactive) | 3.94 (inactive) | 3.09 | 0.732 (inactive) | 0.229 | 0.712 | 0.595 | -0.0828 |
| C=C(COC)C(=O)CC[C@@H](OC(=O)c1ccccc1-c1ccccc1C(=O)O)c1ccccc1OCCO | -0.167 | 2.13 | -0.0543 | 1.27 | 0.468 | -0.189 | 1.12 | 0.896 (inactive) | -0.168 | -0.236 | 1.37 | -1.4 (inactive) | -1.95 (inactive) | -1.12 (inactive) | -0.225 | -0.434 (inactive) | -0.122 | 0.641 | 0.586 | -0.184 |
| NCCCCCCNC(=O)[C@@H]1C[C@@H]2C(=O)NCC(=O)N2[C@@H]1c1cccc(OCCO)c1 | 0.403 | 0.641 | 0.047 | 0.847 | 1.2 | 0.982 | 1.22 | 0.726 (inactive) | 0.543 | 0.385 | 1.37 | -0.205 (inactive) | -0.542 (inactive) | -0.138 (inactive) | 2.11 | 1.04 (inactive) | 0.0997 | 1.12 | 0.783 | 0.0988 |
| CN1C(=O)C2C=CC(C(O)c3cccs3)N(N(c3ccccc3)c3ccccc3)C2C1=O (stereo not given) | -0.128 | -0.493 | 0.0472 | 0.272 | 1.1 | 1.19 | 1.21 | -0.179 (inactive) | 0.379 | -0.0645 | 1.2 | 1 (inactive) | 0.881 (inactive) | 0.571 (inactive) | 2.62 | -0.874 (inactive) | 0.0453 | 0.0625 | 0.932 | -0.17 |
| COCCOC(=O)N1C(=O)[C@@]2(c3cc(C#CCNC(N)=O)ccc31)[C@H](c1ccc(O)cc1)N1[C@H](c3ccccc3)[C@H](c3ccccc3)OC(=O)[C@H]1[C@@H]2C(=O)N1CCc2cc(OC)c(OC)cc2C1 | 0.141 | 0.0344 | 0.0525 | 0.67 | 1.07 | 1.06 | 0.786 | 0.411 (inactive) | 0.39 | -0.0427 | 1.29 | 1.05 (inactive) | 0.123 (inactive) | 1.84 (inactive) | 1.47 | -0.732 (inactive) | -0.0475 | 0.978 | 0.636 | -0.0967 |
| COc1ccc([Si](C)(C)[C@@H]2[C@@H](CC(=O)N3Cc4ccccc4C[C@H]3CO)O[C@]3(C(=O)N(Cc4ccc(I)cc4)c4ccccc43)[C@H]2C)cc1 | -0.127 | 0.0826 | -0.136 | 0.184 | 0.472 | 0.537 | 0.909 | -2.83 (inactive) | 0.259 | -0.204 | 1.57 | 0.391 (inactive) | 0.956 (inactive) | 2.07 (inactive) | 0.603 | 2.19 (inactive) | 0.0007 | 1.92 | 1.1 | -0.0982 |
| COc1cc2c(cc1O)C(C)N(Cc1sc3ccccc3c1Cl)CC2 (stereo not given) | 0.208 | -1.01 | -0.17 | -0.563 | -0.246 | 0.717 | 0.343 | 0.541 (inactive) | -0.133 | -0.0994 | -0.77 | 0.173 (inactive) | -12.3 (active) | -1.6 (inactive) | -0.0038 | 0.566 (inactive) | 0.107 | -0.417 | -0.88 | -0.2 |
| C=CCN1C(=O)[C@]2(O[C@H](CCO)[C@@H]([Si](C)(C)c3ccc(OC)cc3)[C@@H]2C)c2cc(N3C(=O)c4ccccc4Oc4ccccc43)ccc21 | -0.086 | -0.203 | -0.0392 | 0.56 | 0.0699 | 0.967 | 1.03 | -1.5 (inactive) | 0.0141 | -0.236 | 1.41 | 0.922 (inactive) | 0.729 (inactive) | 35.6 (active) | 2.13 | 0.77 (inactive) | -0.0658 | 0.458 | 0.803 | -0.115 |
| C[C@]12C(=O)N(CCO)[C@@H]3C(=O)N(c4ccc(Cl)cc4)CC=CC31O[C@@H]1/C=C\CCCOC(=O)C12 (stereo not given in full) | 0.721 | -0.581 | -0.0985 | -0.986 | -0.759 | 1.12 | 0.0495 | 0.868 (inactive) | -0.599 | -0.132 | -0.0919 | -0.174 (inactive) | -0.13 (inactive) | 0.169 (inactive) | -0.236 | 0.125 (inactive) | 0.034 | -0.464 | 0.0111 | -0.216 |
